Rab9 promoter act = Rab9 promoter activation; Huh7 Rab9 promoter-luciferase reporter, luminescence, 24 h; Potency, µM (highest dose often 9.22 µM), actives largely listed as activators; hit rate 2.8% among 320,000; note: nearly all actives have a fitted effect of over 60% in size
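Huh7 cells stably carrying Rab9 promoter–luciferase reporter, plated 1500 cells/well, compound added after 2 h and incubated 24 h at 37 °C; luciferase luminescence then read after 10 min with detection reagent.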
ELG1 genotoxic = inducers of genotoxicity in HEK293T ELG1-luciferase cells; Potency, µM (series often up to 46 µM), most hits filed as activators; HEK293T ELG1-luciferase reporter, luminescence, 16 h; hit rate 1.3% among 330,000; note: nearly all actives have a fitted effect of over 60% in size
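After overnight (16 hr) compound treatment at 37 °C, ELG1-luciferase HEK293T cells were lysed with ONE-Glo; luminescence quantified 30 min later at room temperature.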
ELG1 repair inh = blocks ELG1-dependent DNA repair in HEK293T cells; AID 504467; Potency, µM (series often up to 46.1 µM), usual class: inhibitors; HEK293T ELG1-luciferase reporter, luminescence, 16 h; DNA damage induced by 5-fluorouridine; hit rate 2.3% among 330,000; note: nearly all actives have a fitted effect of over 55% in size
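In this reporter screen, reduction of luminescence relative to DMSO vehicle indicated activity. Compounds and 5-fluorouridine were added together to 2,000 cells per well, incubated for 16 hr at 37 °C, then developed with ONE-Glo.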
NPC1 promoter act = activators of NPC1 promoter; AID 485313; Potency, µM (top dose mostly 9.22 µM), hits mostly activators; hit rate 2.4% among 320,000; Huh7 NPC1 promoter luciferase reporter, 24 h; note: nearly all actives have a fitted effect of over 60% in size
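Huh7 cells stably carrying NPC1 promoter–luciferase, plated in Opti-MEM with 10% FBS for 2 h, were exposed to compound in DMSO for 24 h at 37 °C; luciferase reagent was added for 10 min and luminescence read.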
SMN2 splice enh = increases expression of the SMN2 splice variant; AID 1458; Potency, µM (highest dose often 46.1 µM), actives largely listed as activators; hit rate 2.8% among 210,000; HEK293 SMN2-luciferase splicing reporter, luminescence, 30-36 h; note: nearly all actives have a fitted effect of over 55% in size
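HEK293 cells carry an SMN2 […]–luciferase reporter in which exon 7 inclusion puts luciferase in frame. Cells were plated 10-12 h before compound addition, then incubated 30-36 h at 37C. ONE-Glo luminescence was read; sodium butyrate at 4.5 mM final served as control.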
FLuc counter = counter-screen for miR-21 project: firefly luciferase inhibitors or activators; P08659; purified FLuc, Km substrates, luminescence inhibition; Potency, µM (doses to about 57.5 µM), most hits filed as inhibitors; hit rate 6.9% among 360,000; AID 588342; note: nearly all actives have a fitted effect of over 55% in size
Target sequence (P08659 whole entry, looked up): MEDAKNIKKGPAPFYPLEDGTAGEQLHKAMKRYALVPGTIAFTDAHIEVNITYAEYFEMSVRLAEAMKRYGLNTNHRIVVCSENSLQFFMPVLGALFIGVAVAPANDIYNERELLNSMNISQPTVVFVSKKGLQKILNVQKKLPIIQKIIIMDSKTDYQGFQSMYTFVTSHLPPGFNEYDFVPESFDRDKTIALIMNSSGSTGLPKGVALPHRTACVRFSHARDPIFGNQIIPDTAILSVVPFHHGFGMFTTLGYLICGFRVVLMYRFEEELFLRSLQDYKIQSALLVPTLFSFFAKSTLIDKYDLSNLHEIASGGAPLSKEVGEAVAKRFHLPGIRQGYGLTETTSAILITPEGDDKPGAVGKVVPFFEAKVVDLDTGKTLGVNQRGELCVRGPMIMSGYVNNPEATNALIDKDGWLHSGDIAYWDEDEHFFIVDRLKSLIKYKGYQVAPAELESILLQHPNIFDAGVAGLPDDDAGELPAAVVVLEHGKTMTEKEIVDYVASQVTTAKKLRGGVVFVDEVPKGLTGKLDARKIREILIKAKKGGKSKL
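Biochemical qHTS of compounds, final roughly 60 µM downward over six points, against 10 nM purified firefly luciferase using Km concentrations of substrates (10 uM D-luciferin, 10 uM ATP) in Tris acetate pH 7.5 buffer; luminescence output.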
Of the large screens only hits and unclear results are named; the others gave an inactive call. An excerpt weighted towards active compounds, which were near 9.2% of everything screened. Calls come from the whole dose curve; as a rule, active = well fitted curve in the direction sought with a large enough effect; inconclusive = small, poorly fitted or top-dose-only effect, or another doubt; inactive = no such curve, though single readings can be large; an effect the other way counts as inactive or inconclusive.

COC(=O)c1cc(=O)nc2sc3cc(OC)ccc3n12	none
CC1=C(c2ccc(C)cc2)S(=O)(=O)N(Cc2ccc(C(=O)Nc3ccc(C)c(F)c3)cc2)C1=O	none (no result: Rab9 promoter act, ELG1 genotoxic, ELG1 repair inh, NPC1 promoter act, SMN2 splice enh)
O=C(Nc1ccc(F)c(Cl)c1)N1CCN(C(=O)c2nsc3ccccc23)CC1	none (no result: Rab9 promoter act, ELG1 genotoxic, ELG1 repair inh, NPC1 promoter act)
O=C(NC1=NCCS1)c1ccccc1Cl	none (no result: SMN2 splice enh)
CC(NC(=O)CCc1nnc(-c2ccc(-c3ccccc3)cc2)o1)c1nccs1 (stereo not given)	ELG1 repair inh inconclusive, SMN2 splice enh 10µM, FLuc counter 17µM
Cc1cccc(CNC(=O)C2CCN(S(=O)(=O)c3ccc4c(c3)CCCN4C(=O)C3CCC3)CC2)c1	none (no result: Rab9 promoter act, ELG1 genotoxic, ELG1 repair inh, NPC1 promoter act, SMN2 splice enh)
COC(=O)c1ccc(NC(=O)N2CCc3c([nH]c4ccccc34)C2c2ccc(C)cc2)cc1 (stereo not given)	none (no result: Rab9 promoter act, ELG1 genotoxic, ELG1 repair inh, NPC1 promoter act)
CCOc1cc(N2CCOCC2)c(OCC)cc1NC(C)C(=O)N1CCC(C)CC1 (stereo not given)	ELG1 repair inh 9.2µM (no result: SMN2 splice enh)
COc1ccc(-c2ccc(C#N)c(SCC(=O)NCc3ccco3)n2)cc1OC	ELG1 repair inh inconclusive (no result: SMN2 splice enh)
CCOc1ccc(CCNC(=O)C2CCC(CNS(=O)(=O)c3ccc(Cl)cc3)CC2)cc1OCC (stereo not given)	none (no result: Rab9 promoter act, ELG1 genotoxic, ELG1 repair inh, NPC1 promoter act, SMN2 splice enh)
Cc1ccc2c(C)c(C(=O)N(C)C(C)c3ccon3)oc2c1C (stereo not given)	Rab9 promoter act 3.2µM, ELG1 genotoxic inconclusive, ELG1 repair inh inconclusive, NPC1 promoter act inconclusive, FLuc counter 15µM (no result: SMN2 splice enh)
O=C(Nc1ccc(C(F)(F)F)cc1)c1cnc(N2CCN(c3ccccn3)CC2)c2ccccc12	ELG1 repair inh 5.2µM
COc1ccc(OC)c(C(=O)c2c(N)c(-c3nc(-c4ccc(C)c(C)c4)cs3)c3ccccn23)c1	none (no result: Rab9 promoter act, ELG1 genotoxic, ELG1 repair inh, NPC1 promoter act)
Cc1c2ccccc2nc2c(F)c(NC(C)C)c(F)c(F)c12	Rab9 promoter act inconclusive, ELG1 genotoxic inconclusive, ELG1 repair inh inconclusive, NPC1 promoter act inconclusive, SMN2 splice enh 16µM, FLuc counter 3µM
CC(=O)Nc1ccc2nc(-c3ccc(Br)o3)[nH]c2c1	Rab9 promoter act 3.55µM, ELG1 genotoxic inconclusive, ELG1 repair inh inconclusive, NPC1 promoter act inconclusive, SMN2 splice enh inconclusive, FLuc counter 3.79µM
CCCCNC(=O)c1ccc(N2CCC3(CC2)OCCO3)c([N+](=O)[O-])c1	none
O=C(Nc1c(Cl)cccc1Cl)c1cccc2c1C(=O)N(C1CCCCC1)C2	none (no result: Rab9 promoter act, ELG1 genotoxic, ELG1 repair inh, NPC1 promoter act)
CCc1ccc(OCc2nnc(SCC(=O)NC3CCCCC3)o2)cc1	FLuc counter 10.7µM (no result: SMN2 splice enh)
CCCCC(=O)Nc1ccc(C(=O)Nc2nc(CC(=O)OCC)cs2)cc1	FLuc counter 19µM
N#Cc1cnc2nc(SCc3ccccc3)nn2c1	Rab9 promoter act inconclusive, ELG1 genotoxic inconclusive, ELG1 repair inh inconclusive, NPC1 promoter act 1.4µM (no result: SMN2 splice enh)
COc1ccc2nc(N3CCN(C(=O)c4ccco4)CC3)sc2c1	FLuc counter 27µM (no result: Rab9 promoter act, ELG1 genotoxic, ELG1 repair inh, NPC1 promoter act, SMN2 splice enh)
Cc1ccc(NC(=O)CC2CCCC2)c(Br)c1	Rab9 promoter act inconclusive, ELG1 genotoxic inconclusive, ELG1 repair inh inconclusive, NPC1 promoter act inconclusive, FLuc counter 15.1µM (no result: SMN2 splice enh)
NC(=O)c1ccsc1NC(=O)c1nc(-c2ccccc2)n(-c2ccccc2)n1	ELG1 repair inh 18µM
O=C(COC(=O)CC1CC2CCC1C2)Nc1ccccc1[N+](=O)[O-] (stereo not given)	none (no result: Rab9 promoter act, NPC1 promoter act, SMN2 splice enh, FLuc counter)
CCCCC[C@H](O)/C=C/C=C\C=C\C=C\[C@@H](O)[C@@H](O)CCCC(=O)O	none (no result: Rab9 promoter act, ELG1 genotoxic, ELG1 repair inh, NPC1 promoter act, FLuc counter)
Cc1ccc(-c2n[nH]c3c2C(c2cccs2)N(c2ccc(Cl)cc2)C3=O)cc1 (stereo not given)	none (no result: Rab9 promoter act, ELG1 genotoxic, ELG1 repair inh, NPC1 promoter act)
O=C(CCc1nnc(-c2ccc(-c3ccccc3)cc2)o1)NCCc1ccccn1	ELG1 genotoxic inconclusive, ELG1 repair inh inconclusive, FLuc counter 19µM (no result: SMN2 splice enh)
COC(=O)[C@H]1[C@H]2C[C@@H]3c4[nH]c5cc(OC)ccc5c4CCN3C[C@H]2C[C@@H](OC(=O)c2cc(OC)c(OC)c(OC)c2)[C@@H]1OC	ELG1 repair inh 10µM
COc1ccc(OCc2ccc(-c3nc(C#N)c(NC(C)c4ccccc4)o3)o2)cc1 (stereo not given)	none (no result: Rab9 promoter act, ELG1 genotoxic, ELG1 repair inh, NPC1 promoter act, SMN2 splice enh)
Cc1cnc(NC(=O)CSc2nnc(-c3ccccc3)o2)s1	Rab9 promoter act 2µM, ELG1 genotoxic inconclusive, ELG1 repair inh inconclusive, NPC1 promoter act 3.55µM, SMN2 splice enh 10µM

Screens as filed in PubChem BioAssay.
